Data on seven compounds can be found in PubChem BioAssay (NCATS).

Inconclusive results are not listed. The source made the active and inactive calls. Unless noted, the call rests on the fitted dose curve; in most records, active means well fitted curve in the direction sought with a large enough effect; inconclusive means small, poorly fitted or top-dose-only effect, or another doubt; inactive means no such curve, though single readings can be large; an effect the other way counts as inactive or inconclusive.

Assay [1] is described as follows: AP1 Signaling Pathway (AID 357; active means well fitted curve in either direction with a large enough effect, not every such curve was filed as active;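 further: ME-180 reporter cells stimulated with EGF at its EC50 level; on the % scale 0 is the no-effect control and ±100 the full control effect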). In a few lines: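 A ratiometric CCF4 readout (405 nm excitation; 460 and 530 nm emission) quantified AP-1-driven beta-lactamase in ME-180 cells after 5 h with compound and EC50 EGF; AC50 values were derived for activators and inhibitors.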
Assay [2] is described as follows: NFAT Signaling Pathway (AID 444; active means well fitted curve in either direction with a large enough effect, not every such curve was filed as active;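 further: carbachol stimulus at about its EC50 of 1 µM final; on the % scale 0 is the no-effect control and ±100 the full control effect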). As to conditions: Jurkat NFAT-bla M1, carbachol, beta-lactamase ratio, 5 h; at 17.2 µM (top of the series) unless noted. The method in brief: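 Jurkat cells carrying an NFAT-driven β-lactamase reporter and co-transfected muscarinic M1 receptor were treated with compound plus carbachol (1 uM final, an EC50 level) for 5 h at 37 °C. CCF4 loading followed for 1 h at RT; 460/530 nm ratio gave %activity.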

Assay [3] is described as follows: Stat Signaling Pathway (AID 446; active means well fitted curve in either direction with a large enough effect, not every such curve was filed as active;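 further: ME-180 cervical cancer cells given 40 pM IL-6 alongside compound; SIE-controlled beta-lactamase reporter measured as 460/530 nm FRET emission ratio; on the % scale 0 is the no-effect control and ±100 the full control effect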). In a few lines:
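Overnight-plated ME-180 cells bearing a STAT Inducible Element beta-lactamase reporter; 5 h co-exposure to compound and 40 pM IL-6; values normalized to 300 pM IL-6 and 125 nM JAK inhibitor controls.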

The target of assay [4] is Mitogen-activated protein kinase 10 (Mus musculus) (UniProt Q61831). Kind of assay: JNK3 AlphaScreen Assay (AID 530; active means well fitted curve in either direction with a large enough effect, not every such curve was filed as active;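 further: kinase came from lysate of stimulated human HepG2 cells; signal reports phosphorylation of biotinylated GST-cJun 1-79 at Ser73 with 10 µM ATP; on the % scale 0 is the no-effect control and ±100 the full control effect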). The method in brief: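 Phosphorylation of biotinylated GST-cJun(1-79) at Ser73 is measured by AlphaScreen proximity luminescence. Enzyme is JNK3 in HepG2 lysates activated with interleukin-1beta and tumor necrosis factor alpha; ATP is 10 uM final.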
In general terms: Alpha assays give light when donor and acceptor beads are brought close together.

Assay [5] has as its target 3',5'-cyclic-AMP phosphodiesterase 4B (Homo sapiens) (UniProt Q07343). Briefly: qHTS Assay for Inhibitors of PDE-IV (AID 607; active means well fitted activation curve with a large enough effect in the main read-out, with a control signal flat, not every such curve was filed as active; further: % of control where 0% means no effect). In a few lines: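 Live HEK293 cells with a modified cyclic nucleotide-gated (CNG) channel report intracellular cAMP via membrane-potential dye fluorescence (ex 535/em 590 nm). Endogenous PDE-IV was targeted. Compounds were tested at up to 22.9 uM final; RO 20-1724 100 uM served as control.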
(In general: qHTS replaces the single test concentration by a dilution series.)

Assay [6] can be described thus: qHTS Assay for Lipid Storage Modulators (AID 1519; calls by dose curve). As to conditions: Drosophila S3 cells, BODIPY lipid droplet/cell ratio, laser cytometry, cells loaded with oleic acid. In a few lines: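 Cells seeded at 5,000 per well were treated with compounds over a concentration series and loaded with oleic acid (400 uM, as added). Lipid droplet fluorescence (488 nm excitation, 500-530 nm channel) was read by laser-scanning cytometry and normalized to 20 uM Triacsin C.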

The target of assay [7] is ATP-dependent 6-phosphofructokinase (Trypanosoma brucei brucei) (UniProt O15648). Kind of assay: qHTS Assay to Find Inhibitors of T. brucei phosphofructokinase: hit validation (AID 492961). The method in brief: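 Reaction: 0.1 M triethanolamine pH 8.0, 5 mM MgCl2, F6P 0.5 mM, ATP 0.1 mM, PFK 1.25 nM, 45 min RT. Read-out: ADP-Glo luminescence. Analysis: concentration-response fits, classed by r2 and efficacy.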
ATP-dependent 6-phosphofructokinase (Trypanosoma brucei brucei), sequence (O15648 whole entry, looked up): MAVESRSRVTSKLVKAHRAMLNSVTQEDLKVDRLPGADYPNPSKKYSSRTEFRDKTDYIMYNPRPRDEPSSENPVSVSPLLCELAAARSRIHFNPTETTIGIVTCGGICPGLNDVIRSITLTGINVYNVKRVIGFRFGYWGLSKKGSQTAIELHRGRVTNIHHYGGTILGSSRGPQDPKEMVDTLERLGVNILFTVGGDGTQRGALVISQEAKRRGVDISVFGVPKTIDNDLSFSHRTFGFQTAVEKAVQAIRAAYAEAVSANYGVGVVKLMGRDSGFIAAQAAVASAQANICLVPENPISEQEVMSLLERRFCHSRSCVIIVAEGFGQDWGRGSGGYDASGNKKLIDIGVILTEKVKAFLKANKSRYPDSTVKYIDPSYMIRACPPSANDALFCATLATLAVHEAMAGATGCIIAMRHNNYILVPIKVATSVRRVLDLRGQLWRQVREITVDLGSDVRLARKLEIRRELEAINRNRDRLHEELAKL

Assay [8] concerns the target Luciferin 4-monooxygenase (Photinus pyralis) (UniProt P08659). Briefly: Biochemical firefly luciferase enzyme assay for NPC (AID 624030).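 Further: purified P. pyralis luciferase at 10 nM with luciferin and ATP substrate; 0% = DMSO and -100% = full luciferase inhibition by PTC124 control; nearly all actives have a fitted effect of over 70% in size.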 The method in brief:
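Counter-screen for direct inhibition of the luciferase enzyme by approved-drug library compounds, run at 10 nM enzyme in 50 mM Tris acetate (final). Luminescence was read within 5 min of enzyme-buffer addition and normalized to PTC124 versus DMSO (0%).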

Assay [9] is described as follows: qHTS profiling for inhibitors of Plasmodium falciparum proliferation (AID 504749).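 Further: 0% = DMSO vehicle and full inhibition = artemisinin control; nearly all actives have a fitted effect of over 60% in size.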 The settings on record: P. falciparum in erythrocytes, SYBR Green DNA, 72 h. In a few lines:
(§1)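 Quantitative HTS: compounds pinned into medium, infected erythrocytes added (0.3% parasitemia, 2.5% hematocrit), 72 h culture at 37 C under 5% CO2. Saponin/Triton lysis with SYBR Green I, overnight RT, then fluorescence read.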

A further assay deals with C2A. The assay is described as above. As to conditions: P. falciparum in erythrocytes, SYBR Green DNA, 72 h; series mostly up to 12.8 µM. In a few lines: as §1
In the next assay the test system is CP217. Described as above. As to conditions: P. falciparum in erythrocytes, SYBR Green DNA, 72 h; series mostly up to 12.8 µM. In a few lines:
as §1

A further assay relates to CP238. The assay is described as above. As to conditions: P. falciparum in erythrocytes, SYBR Green DNA, 72 h; series mostly up to 12.8 µM. The method in brief:
as §1

The subject of another assay is CP250. The description is as above. The settings on record: P. falciparum in erythrocytes, SYBR Green DNA, 72 h; series mostly up to 12.8 µM. In a few lines:
as §1

A further assay concerns CP252. Described as above. The settings on record: P. falciparum in erythrocytes, SYBR Green DNA, 72 h; series mostly up to 12.8 µM. The method in brief: as §1
The test system of the next assay is FAB9. The assay is described as above. As to conditions: P. falciparum in erythrocytes, SYBR Green DNA, 72 h; series mostly up to 12.8 µM. The method in brief: as §1
The subject of a further assay is HB3. The description is as above. As to conditions: P. falciparum in erythrocytes, SYBR Green DNA, 72 h; series mostly up to 12.8 µM. The method in brief:
as §1

The subject of a further assay is SC27B. Described as above. The settings on record: P. falciparum in erythrocytes, SYBR Green DNA, 72 h; series mostly up to 12.8 µM. In a few lines:
as §1

In assay [10] the target is Glucocorticoid receptor (Homo sapiens) (UniProt P04150). Kind of assay: GR-EFC Redistribution (AID 451; calls by dose curve; further: potency means the concentration at half of the fitted maximal effect). As to conditions: CHO-K1 GR-EFC translocation, beta-gal luminescence, 2 h. The method in brief: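 CHO-K1 cells stably expressing nuclear-localized β-gal enzyme acceptor and GR fused C-terminally to the enzyme donor fragment; ligand-driven nuclear translocation restores β-gal by complementation. Compounds titrated up to 46 uM final, 2 h at 37 °C; luminescence read.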
Glucocorticoid receptor (Homo sapiens), sequence (P04150 whole entry, looked up, the tested form may be a part): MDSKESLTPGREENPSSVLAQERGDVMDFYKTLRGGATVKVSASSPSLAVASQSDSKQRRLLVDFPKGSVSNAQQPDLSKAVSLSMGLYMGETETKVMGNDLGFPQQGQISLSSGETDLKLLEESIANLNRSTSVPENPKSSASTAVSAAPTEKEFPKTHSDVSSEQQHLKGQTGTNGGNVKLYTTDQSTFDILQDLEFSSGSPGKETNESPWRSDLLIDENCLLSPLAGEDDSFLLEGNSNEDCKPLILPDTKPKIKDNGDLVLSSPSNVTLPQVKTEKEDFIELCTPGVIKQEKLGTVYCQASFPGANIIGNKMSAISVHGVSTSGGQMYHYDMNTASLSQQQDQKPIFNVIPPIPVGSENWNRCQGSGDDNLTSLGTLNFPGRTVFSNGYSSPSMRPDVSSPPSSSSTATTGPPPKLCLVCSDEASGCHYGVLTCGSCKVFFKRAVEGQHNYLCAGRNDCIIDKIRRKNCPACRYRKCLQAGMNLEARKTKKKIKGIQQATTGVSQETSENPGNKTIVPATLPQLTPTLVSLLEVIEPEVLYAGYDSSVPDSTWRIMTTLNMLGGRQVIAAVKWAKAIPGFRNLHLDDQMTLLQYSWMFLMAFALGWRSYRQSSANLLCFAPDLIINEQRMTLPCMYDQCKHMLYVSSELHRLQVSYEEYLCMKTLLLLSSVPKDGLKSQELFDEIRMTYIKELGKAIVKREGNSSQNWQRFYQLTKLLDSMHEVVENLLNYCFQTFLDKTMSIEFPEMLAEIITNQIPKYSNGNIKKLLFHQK

Assay [11] deals with Ubiquitin carboxyl-terminal hydrolase 1 (Homo sapiens) (UniProt O94782). Briefly: Inhibitors of USP1/UAF1: Pilot qHTS (AID 504865).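 Further: rhodamine fluorescence freed from ubiquitin-rhodamine substrate followed over time; top concentration of the series differs between compounds; on the % scale 0 is the no-effect control and ±100 the full control effect; nearly all actives have a fitted effect of over 35% in size.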 In a few lines:
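Kinetic fluorescence assay: 1nM USP1/UAF1, 15 min compound preincubation, then 150nM Ub-Rho; 480/540 nm.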

Setting [12] is: measured here: cell count channel max response.
The mark [13] stands for this setting: measured here: lipid channel max response.
The mark [14] stands for this setting: at 28.7 µM (top of the series), parasite line A.
[15] abbreviates: at 28.7 µM (top of the series), parasite line B.

Luciferin 4-monooxygenase (Photinus pyralis), sequence (P08659 whole entry, looked up): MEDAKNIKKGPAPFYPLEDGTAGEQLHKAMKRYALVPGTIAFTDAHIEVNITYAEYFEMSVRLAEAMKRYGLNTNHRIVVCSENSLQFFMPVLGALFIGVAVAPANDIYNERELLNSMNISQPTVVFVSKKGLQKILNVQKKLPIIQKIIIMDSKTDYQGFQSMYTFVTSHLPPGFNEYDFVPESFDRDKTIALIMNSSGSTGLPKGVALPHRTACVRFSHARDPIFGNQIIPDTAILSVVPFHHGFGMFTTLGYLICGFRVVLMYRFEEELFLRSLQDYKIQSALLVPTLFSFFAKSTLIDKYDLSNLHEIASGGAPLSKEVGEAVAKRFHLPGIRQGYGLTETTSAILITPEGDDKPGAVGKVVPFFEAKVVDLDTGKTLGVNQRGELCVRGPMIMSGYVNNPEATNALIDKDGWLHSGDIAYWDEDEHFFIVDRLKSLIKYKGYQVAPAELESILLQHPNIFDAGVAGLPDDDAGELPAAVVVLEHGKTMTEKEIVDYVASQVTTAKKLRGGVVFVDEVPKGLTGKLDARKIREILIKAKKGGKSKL
3',5'-cyclic-AMP phosphodiesterase 4B (Homo sapiens), sequence (Q07343 whole entry, looked up): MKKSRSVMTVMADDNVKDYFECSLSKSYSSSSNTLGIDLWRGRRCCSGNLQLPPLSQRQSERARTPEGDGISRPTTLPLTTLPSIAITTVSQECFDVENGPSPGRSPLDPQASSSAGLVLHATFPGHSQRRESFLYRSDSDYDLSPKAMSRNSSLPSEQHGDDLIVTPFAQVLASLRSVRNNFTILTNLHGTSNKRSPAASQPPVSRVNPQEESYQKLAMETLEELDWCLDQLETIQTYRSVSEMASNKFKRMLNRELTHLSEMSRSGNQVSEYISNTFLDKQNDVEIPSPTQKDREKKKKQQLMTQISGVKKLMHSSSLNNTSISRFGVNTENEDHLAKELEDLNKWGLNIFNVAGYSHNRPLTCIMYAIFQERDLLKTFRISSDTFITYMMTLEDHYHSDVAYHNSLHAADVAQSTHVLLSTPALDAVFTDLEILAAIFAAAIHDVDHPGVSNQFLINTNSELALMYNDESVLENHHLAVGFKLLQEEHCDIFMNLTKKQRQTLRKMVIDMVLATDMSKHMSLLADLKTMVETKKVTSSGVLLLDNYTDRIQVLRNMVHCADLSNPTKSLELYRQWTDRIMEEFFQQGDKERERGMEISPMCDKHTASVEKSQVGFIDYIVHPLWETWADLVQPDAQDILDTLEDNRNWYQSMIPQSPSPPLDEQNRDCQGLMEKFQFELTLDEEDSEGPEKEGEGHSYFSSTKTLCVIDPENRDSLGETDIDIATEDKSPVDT
Ubiquitin carboxyl-terminal hydrolase 1 (Homo sapiens), sequence (O94782 whole entry, looked up): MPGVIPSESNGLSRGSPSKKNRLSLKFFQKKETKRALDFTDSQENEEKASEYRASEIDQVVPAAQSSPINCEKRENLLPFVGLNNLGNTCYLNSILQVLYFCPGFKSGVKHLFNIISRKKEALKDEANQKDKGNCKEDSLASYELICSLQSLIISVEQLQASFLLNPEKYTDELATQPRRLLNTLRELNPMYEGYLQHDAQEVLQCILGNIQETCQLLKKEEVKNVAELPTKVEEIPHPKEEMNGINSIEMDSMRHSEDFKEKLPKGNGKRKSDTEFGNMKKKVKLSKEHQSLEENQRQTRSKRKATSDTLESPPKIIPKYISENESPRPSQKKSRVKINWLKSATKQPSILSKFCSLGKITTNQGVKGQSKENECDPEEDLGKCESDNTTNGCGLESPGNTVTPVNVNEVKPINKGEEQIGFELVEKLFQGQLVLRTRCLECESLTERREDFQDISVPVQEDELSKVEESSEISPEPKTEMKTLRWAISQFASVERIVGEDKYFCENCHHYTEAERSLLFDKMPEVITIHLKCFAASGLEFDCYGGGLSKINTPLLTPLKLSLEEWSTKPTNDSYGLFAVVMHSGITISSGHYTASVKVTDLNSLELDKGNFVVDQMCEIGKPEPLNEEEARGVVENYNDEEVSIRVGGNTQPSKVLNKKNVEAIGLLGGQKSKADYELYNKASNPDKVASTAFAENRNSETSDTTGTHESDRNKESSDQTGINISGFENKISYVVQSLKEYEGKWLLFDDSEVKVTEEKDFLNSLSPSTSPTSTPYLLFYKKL

As for `CCN[C@@H]1C[C@H](N)[C@H](O[C@H]2OC(CN)=CC[C@H]2N)[C@@H](O)[C@H]1O[C@H]1OC[C@@](C)(O)[C@@H](NC)[C@@H]1O`, the result in assay [1], in assay [3], in [5] and in assay [7] was inactive. The activity change, negative = inhibition in assay [2] is -14.4% (inactive); in assay [6] (at 25.7 µM (top of the series)) it was -1.78% (inactive). The Potency entry (in assay [4]; in assay [8]; in the assay on C2A; with CP217; in the assay with CP238; with CP250) was “inactive” in each case. Besides, the Potency entry in the assay on CP252, in the assay on FAB9, with HB3 and with SC27B was “inactive” each time. The figures for the max response in [6] (setting [12]) and in assay [6] (setting [13]) were -6.32% and -1.8%, respectively. The results for the activity, negative = inhibition in assay [9] (setting [14]) and in assay [9] (setting [15]) were 6.1% (inactive) and 14.9% (inactive), respectively.

Consider `CC(=O)Nc1cc2ccccc2oc1=O`, for which the result in [1], in assay [3] and in assay [5] was inactive. Further, the activity change, negative = inhibition in [2] is -6.5% (inactive); in assay [6] (at 25.7 µM (top of the series)), 2.36% (inactive). For the same compound, the Potency in assay [10] is > 20.6 µM (inactive). The Potency result in assay [4] and in assay [11] was “inactive” throughout. The max response in assay [6] (setting [12]) was -14.5%; in assay [6] (setting [13]), -11.4%.

With `C[C@@H]1O[C@H](O[C@@H]2\C=C/C=C\C=C/C=C\C[C@H](C)OC(=O)/C=C\[C@H]3O[C@@H]3C[C@H](O)C[C@]3(O)C[C@@H](O)[C@@H](C(=O)O)[C@H](C2)O3)[C@@H](O)[C@H](N)[C@@H]1O` (stereo in doubt), the call in assay [1], in [3], in assay [5] and in assay [7] was inactive. For the same compound, the activity change, negative = inhibition in assay [2] was -3.9% (inactive); in [6] (at 25.7 µM (top of the series)) it was 2.21% (inactive). Further, the Potency in [10] is > 20.6 µM (inactive). In addition, the Potency entry (in assay [4]; in assay [11]; in assay [8]; in the assay on C2A; with CP217; with CP238) was “inactive” each time. The Potency result with CP250, in the assay on CP252, in the assay on FAB9, in the assay on HB3 and in the assay with SC27B was “inactive” in each case. Moreover, the max response in [6] (setting [12]) was -4.86%; in [6] (setting [13]), 0.155%. Also, the activity, negative = inhibition in [9] (setting [14]) was 9.05% (inactive); in [9] (setting [15]), 8% (inactive).

On to `C[C@H](CCC(=O)O)[C@H]1CC[C@@H]2[C@H]3[C@@H](CC[C@@]21C)[C@]1(C)CC[C@H](O)C[C@@H]1C[C@@H]3O`, for which the compound was called inactive in [1] and in assay [3]. Also, the activity change, negative = inhibition in assay [2] is -6.74% (inactive); in assay [6] (at 25.7 µM (top of the series)), 0.999% (inactive). In addition, the Potency entry in assay [4] and in assay [11] was “inactive” each time. Moreover, the max response in assay [6] (setting [12]) is -6.52%; in [6] (setting [13]), -4.97%.

As to `CCc1c(C)[nH]c2c1C(=O)[C@H](CN1CCOCC1)CC2`, the compound was classed as inactive in assay [1], in assay [3], in [5] and in [7]. Further, the activity change, negative = inhibition is -21.1% (inactive) in assay [2] and 0.521% (inactive) in assay [6] (at 25.7 µM (top of the series)). Also, the Potency entry (in [4]; in assay [8]; with C2A; in the assay on CP217; in the assay with CP238; with CP250) was “inactive” in each case. In addition, the Potency entry in the assay with CP252, with FAB9, with HB3 and in the assay on SC27B was “inactive” each time. Further, the values for the max response in assay [6] (setting [12]) and in assay [6] (setting [13]) were -8.85% and -8.65%, respectively. Moreover, the activity, negative = inhibition in assay [9] (at 12.8 µM (top of the series), parasite line A) was 13% (inactive); in [9] (at 12.8 µM (top of the series), parasite line B), 6.66% (inactive).

Turning to `CN1CCCN=C1/C=C\c1cccs1`, the result in assay [1], in assay [3] and in assay [5] was inactive. The activity change, negative = inhibition was -25.3% (inactive) in assay [2] and 0.765% (inactive) in [6] (at 25.7 µM (top of the series)). Moreover, the Potency in assay [10] is > 20.6 µM (inactive). Besides, the Potency result in assay [4] and in assay [8] was “inactive” each time. In addition, the max response was -6.05% in [6] (setting [12]) and -6.06% in [6] (setting [13]).

With `CC(=O)/C(C)=N\O`, the compound was classed as inactive in [1] and in assay [3]. Moreover, the activity change, negative = inhibition is 4.19% [at 38 µM] (inactive) in assay [2] and -1.01% (inactive) in assay [6] (at 57.5 µM (top of the series)). The Potency in assay [10] is > 46 µM (inactive). Also, the Potency entry in [4] and in [11] was “inactive” throughout. Also, the figures for the max response in assay [6] (setting [12]) and in assay [6] (setting [13]) were -2.91% and -2.64%, respectively.
